Results taken from PubChem BioAssay (NCATS).
Records with an inconclusive call do not appear. The source made the active and inactive calls. Unless noted, calls follow the shape of the dose curve; as a rule, active = well fitted curve in the direction sought with a large enough effect; inconclusive = small, poorly fitted or top-dose-only effect, or another doubt; inactive = no such curve, though single readings can be large; an effect the other way counts as inactive or inconclusive.

What was measured:
[1] = S16 Schwann cell PMP22 intronic element beta-lactamase assay (AID 624044; calls by dose curve; also: nearly all actives have a fitted effect of over 15% in size)
Outline: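 Beta-lactamase reporter under a PMP22 intronic regulatory element in stable S16 rat Schwann cells; 24 h compound exposure. 460 nm blue signal normalized between DMSO (0%) and potassium clavulanate, with 535 nm FRET tracking viability; curves classed by r2 and response.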

CP191 = assay: qHTS profiling for inhibitors of Plasmodium falciparum proliferation (AID 504749); also: potency is read from the fitted curve at half-maximal effect; nearly all actives have a fitted effect of over 60% in size; conditions: P. falciparum in erythrocytes, SYBR Green DNA, 72 h; series mostly up to 28.7 µM
Outline: (§1)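 Quantitative HTS: compounds pinned into medium, infected erythrocytes added (0.3% parasitemia, 2.5% hematocrit), 72 h culture at 37 C under 5% CO2. Saponin/Triton lysis with SYBR Green I, overnight RT, then fluorescence read.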

CP260 = assay: as above; conditions: P. falciparum in erythrocytes, SYBR Green DNA, 72 h; series mostly up to 28.7 µM
Outline: as §1

CP265 = assay: as above; conditions: P. falciparum in erythrocytes, SYBR Green DNA, 72 h; series mostly up to 28.7 µM
Outline: as §1

ECU = assay: as above; conditions: P. falciparum in erythrocytes, SYBR Green DNA, 72 h; series mostly up to 28.7 µM
Outline: as §1

HB3 = assay: as above; conditions: P. falciparum in erythrocytes, SYBR Green DNA, 72 h; series mostly up to 28.7 µM
Outline: as §1

N140 = assay: as above; conditions: P. falciparum in erythrocytes, SYBR Green DNA, 72 h; series mostly up to 28.7 µM
Outline: as §1

P93_24 = assay: as above; conditions: P. falciparum in erythrocytes, SYBR Green DNA, 72 h; series mostly up to 28.7 µM
Outline: as §1

P94_40 = assay: as above; conditions: P. falciparum in erythrocytes, SYBR Green DNA, 72 h; series mostly up to 28.7 µM
Outline: as §1

PC26 = assay: as above; conditions: P. falciparum in erythrocytes, SYBR Green DNA, 72 h; series mostly up to 28.7 µM
Outline: as §1

TAB109 = assay: as above; conditions: P. falciparum in erythrocytes, SYBR Green DNA, 72 h; series mostly up to 28.7 µM
Outline: as §1

TAB165 = assay: as above; conditions: P. falciparum in erythrocytes, SYBR Green DNA, 72 h; series mostly up to 28.7 µM
Outline: as §1

[2] = target: Voltage-gated inwardly rectifying potassium channel KCNH2 (Homo sapiens) (UniProt Q12809); assay: qHTS Assay for Small Molecule Inhibitors of the Human hERG Channel Activity (AID 588834);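 also: top concentration of the series differs between compounds; lower thallium flux fluorescence means stronger hERG block; nearly all actives have a fitted effect of over 50% in size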
Voltage-gated inwardly rectifying potassium channel KCNH2 (Homo sapiens), sequence (Q12809 whole entry, looked up): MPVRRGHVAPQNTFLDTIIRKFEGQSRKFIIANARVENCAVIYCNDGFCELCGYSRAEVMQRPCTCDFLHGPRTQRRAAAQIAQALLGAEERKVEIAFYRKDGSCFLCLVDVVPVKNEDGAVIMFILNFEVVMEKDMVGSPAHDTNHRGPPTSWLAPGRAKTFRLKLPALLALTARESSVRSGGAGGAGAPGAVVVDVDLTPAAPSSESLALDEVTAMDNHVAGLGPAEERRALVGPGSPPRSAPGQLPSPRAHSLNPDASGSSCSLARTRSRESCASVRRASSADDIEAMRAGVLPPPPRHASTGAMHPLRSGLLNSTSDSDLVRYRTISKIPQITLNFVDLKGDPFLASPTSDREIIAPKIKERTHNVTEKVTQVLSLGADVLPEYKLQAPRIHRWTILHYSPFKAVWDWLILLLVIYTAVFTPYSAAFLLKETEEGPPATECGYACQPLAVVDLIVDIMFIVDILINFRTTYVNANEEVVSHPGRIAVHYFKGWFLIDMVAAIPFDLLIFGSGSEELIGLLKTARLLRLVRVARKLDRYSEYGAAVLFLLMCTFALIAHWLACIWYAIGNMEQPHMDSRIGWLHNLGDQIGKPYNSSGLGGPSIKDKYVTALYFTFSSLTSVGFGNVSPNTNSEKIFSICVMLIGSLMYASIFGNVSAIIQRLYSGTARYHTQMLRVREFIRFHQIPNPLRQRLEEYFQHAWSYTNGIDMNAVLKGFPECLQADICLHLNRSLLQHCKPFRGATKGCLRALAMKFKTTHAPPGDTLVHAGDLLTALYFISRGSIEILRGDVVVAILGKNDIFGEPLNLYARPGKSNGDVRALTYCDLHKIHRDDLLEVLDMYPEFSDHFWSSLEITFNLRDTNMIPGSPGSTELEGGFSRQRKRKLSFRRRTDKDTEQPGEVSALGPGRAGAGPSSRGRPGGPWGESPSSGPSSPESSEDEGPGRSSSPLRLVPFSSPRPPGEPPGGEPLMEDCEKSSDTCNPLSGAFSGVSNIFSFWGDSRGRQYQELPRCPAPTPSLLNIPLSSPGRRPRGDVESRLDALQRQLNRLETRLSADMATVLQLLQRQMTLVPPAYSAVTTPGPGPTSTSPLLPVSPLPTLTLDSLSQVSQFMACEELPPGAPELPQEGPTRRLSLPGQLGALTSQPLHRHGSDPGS
Outline: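 Thallium serves as surrogate for K+ influx through BacMam-delivered hERG in U2OS cells. Compounds are added for about 10 minutes after dye loading; stimulation buffer then starts flux, monitored kinetically on FDSS.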

[3] = tested on: Zika virus NS2B-NS3 protease (unlinked); assay: Optimization of GU AMC qHTS for Zika virus inhibitors: Unlinked NS2B-NS3 protease assay (AID 1347151); also: nearly all actives have a fitted effect of over 80% in size
Outline: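 Noncovalent NS2B hydrophilic domain–NS3 protease complex (25 nM final) in 10 mM Tris-HCl pH 8.0, 0.01% Tween 20; AMC substrate, room temperature 15 min (~20% conversion); fluorescence change normalized, 4-parameter Hill fit.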

[4] = target: Cytochrome P450 3A4 (Homo sapiens) (UniProt P08684); assay: qHTS Assay for Inhibitors and Substrates of Cytochrome P450 3A4 (AID 884); also: nearly all actives have a fitted effect of over 50% in size
Cytochrome P450 3A4 (Homo sapiens), sequence (P08684 whole entry, looked up): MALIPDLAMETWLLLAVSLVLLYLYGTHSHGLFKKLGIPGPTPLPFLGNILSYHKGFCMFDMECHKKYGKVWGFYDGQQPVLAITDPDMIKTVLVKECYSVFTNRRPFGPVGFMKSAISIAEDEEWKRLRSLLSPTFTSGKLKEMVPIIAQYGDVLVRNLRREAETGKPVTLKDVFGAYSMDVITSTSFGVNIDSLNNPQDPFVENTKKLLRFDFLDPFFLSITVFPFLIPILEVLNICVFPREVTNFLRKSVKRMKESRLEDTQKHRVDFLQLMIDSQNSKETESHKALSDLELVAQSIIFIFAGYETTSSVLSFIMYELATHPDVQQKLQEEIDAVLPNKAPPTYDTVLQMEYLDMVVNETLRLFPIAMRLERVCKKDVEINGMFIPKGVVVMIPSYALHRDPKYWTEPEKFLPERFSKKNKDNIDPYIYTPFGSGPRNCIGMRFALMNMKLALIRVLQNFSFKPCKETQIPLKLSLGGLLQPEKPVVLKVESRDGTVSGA
Outline: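 Luminescent readout of luciferin produced by CYP3A4 (20 nM) dealkylation of Luciferin-PPXE, 25 uM (its KM). NADPH-driven reaction ran 60 min at RT after 10 min compound preincubation; data scaled to 57 uM ketoconazole as 100% inhibition.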

[5] = Confirmation and Secondary Assay for Modulators of Hemoglobin Beta Chain Splicing at IVS2 654 locus (AID 910)
Outline: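 HeLa cells stably carrying EGFP interrupted by mutant beta-globin IVS2-654 intron (CMV-driven) were treated with compound for 2 days at 37C; corrected splicing was scored as total peak GFP intensity per well (488 nm excitation, 500-520 nm emission).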

[6] = Confirmation and Secondary Assay for Modulators of Hemoglobin Beta Chain Splicing at IVS2 705 locus (AID 930);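 also: HeLa cells stably expressing the EGFP-705 splicing reporter; GFP fluorescence per well restored by corrected splicing of the IVS2-705 intron in EGFP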
Outline: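 Read-out: total peak GFP fluorescence per well (488 nm excitation, 500-520 nm emission) by laser-scanning cytometry. Cells: HeLa EGFP-705 splicing reporter, 2 days compound exposure in Optimem/2% FCS.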

[7] = target: ATP-dependent 6-phosphofructokinase (Trypanosoma brucei brucei) (UniProt O15648); assay: qHTS Assay to Find Inhibitors of T. brucei phosphofructokinase: hit validation (AID 492961);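 also: luminescence reports ADP formed as PFK phosphorylates fructose-6-phosphate with ATP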
ATP-dependent 6-phosphofructokinase (Trypanosoma brucei brucei), sequence (O15648 whole entry, looked up): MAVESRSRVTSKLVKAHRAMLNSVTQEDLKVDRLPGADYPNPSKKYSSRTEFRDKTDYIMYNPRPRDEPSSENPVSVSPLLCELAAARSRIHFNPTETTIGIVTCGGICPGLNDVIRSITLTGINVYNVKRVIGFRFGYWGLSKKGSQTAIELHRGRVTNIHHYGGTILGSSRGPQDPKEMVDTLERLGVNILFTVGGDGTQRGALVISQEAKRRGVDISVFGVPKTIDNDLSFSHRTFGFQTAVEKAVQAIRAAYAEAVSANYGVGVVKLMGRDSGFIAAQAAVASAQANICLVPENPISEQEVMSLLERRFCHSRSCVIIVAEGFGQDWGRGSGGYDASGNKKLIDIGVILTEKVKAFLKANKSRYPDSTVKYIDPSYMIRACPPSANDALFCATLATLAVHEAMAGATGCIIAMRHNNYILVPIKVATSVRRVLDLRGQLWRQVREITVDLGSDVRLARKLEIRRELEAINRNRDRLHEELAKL
Outline: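 Reaction: 0.1 M triethanolamine pH 8.0, 5 mM MgCl2, F6P 0.5 mM, ATP 0.1 mM, PFK 1.25 nM, 45 min RT. Read-out: ADP-Glo luminescence. Analysis: concentration-response fits, classed by r2 and efficacy.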

[8] = target: Ubiquitin carboxyl-terminal hydrolase 1 (Homo sapiens) (UniProt O94782); assay: Inhibitors of USP1/UAF1: Pilot qHTS (AID 504865);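 also: rhodamine fluorescence freed from ubiquitin-rhodamine substrate followed over time; top concentration of the series differs between compounds; nearly all actives have a fitted effect of over 35% in size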
Ubiquitin carboxyl-terminal hydrolase 1 (Homo sapiens), sequence (O94782 whole entry, looked up): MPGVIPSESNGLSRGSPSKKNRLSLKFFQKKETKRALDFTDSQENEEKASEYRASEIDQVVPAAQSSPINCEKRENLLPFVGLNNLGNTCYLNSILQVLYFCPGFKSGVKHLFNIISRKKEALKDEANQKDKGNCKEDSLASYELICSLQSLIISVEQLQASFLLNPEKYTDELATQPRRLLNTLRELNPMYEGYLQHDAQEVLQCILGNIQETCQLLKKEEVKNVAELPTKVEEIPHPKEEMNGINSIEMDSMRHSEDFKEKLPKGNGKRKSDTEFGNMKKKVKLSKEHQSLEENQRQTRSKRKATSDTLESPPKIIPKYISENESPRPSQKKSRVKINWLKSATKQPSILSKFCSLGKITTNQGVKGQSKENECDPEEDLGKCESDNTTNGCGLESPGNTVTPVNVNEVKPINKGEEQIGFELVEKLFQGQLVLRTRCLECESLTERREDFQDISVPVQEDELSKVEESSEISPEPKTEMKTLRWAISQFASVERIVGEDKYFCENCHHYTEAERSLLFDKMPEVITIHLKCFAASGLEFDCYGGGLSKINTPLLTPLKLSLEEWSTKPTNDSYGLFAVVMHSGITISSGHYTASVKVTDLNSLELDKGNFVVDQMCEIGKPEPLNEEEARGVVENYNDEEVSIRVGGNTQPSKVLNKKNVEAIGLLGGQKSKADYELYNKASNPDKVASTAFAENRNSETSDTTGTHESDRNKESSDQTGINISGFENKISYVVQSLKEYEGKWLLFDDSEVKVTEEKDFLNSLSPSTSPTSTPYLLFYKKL
Outline: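 USP1/UAF1 complex at 1 nM preincubated 15 min at room temperature with compound, then Ub-Rho substrate added at 150 nM final. Fluorescence (480/540 nm) read kinetically in 50 mM HEPES pH 7.8, 0.5 mM EDTA, 1 mM TCEP, 0.1 mg/ml BSA, 0.01% Tween-20.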

[9] = target: Luciferin 4-monooxygenase (Photinus pyralis) (UniProt P08659); assay: Biochemical firefly luciferase enzyme assay for NPC (AID 624030);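 also: purified P. pyralis luciferase at 10 nM with luciferin and ATP substrate; nearly all actives have a fitted effect of over 70% in size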
Luciferin 4-monooxygenase (Photinus pyralis), sequence (P08659 whole entry, looked up): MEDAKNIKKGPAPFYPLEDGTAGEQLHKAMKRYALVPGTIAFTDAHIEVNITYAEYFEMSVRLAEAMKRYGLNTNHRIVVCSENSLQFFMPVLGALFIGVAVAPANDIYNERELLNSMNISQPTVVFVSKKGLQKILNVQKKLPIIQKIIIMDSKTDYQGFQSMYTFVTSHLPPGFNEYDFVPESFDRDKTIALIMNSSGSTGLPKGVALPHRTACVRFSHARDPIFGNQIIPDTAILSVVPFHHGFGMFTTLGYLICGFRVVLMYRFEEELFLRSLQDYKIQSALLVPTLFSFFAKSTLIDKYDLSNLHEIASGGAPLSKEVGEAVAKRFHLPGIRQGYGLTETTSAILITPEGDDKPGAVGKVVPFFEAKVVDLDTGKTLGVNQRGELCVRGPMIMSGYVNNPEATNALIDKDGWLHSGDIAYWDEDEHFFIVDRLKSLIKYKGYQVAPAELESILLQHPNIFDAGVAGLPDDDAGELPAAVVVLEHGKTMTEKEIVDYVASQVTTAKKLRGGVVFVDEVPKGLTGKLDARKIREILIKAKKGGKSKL
Outline: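 Counter-screen for direct inhibition of the luciferase enzyme by approved-drug library compounds, run at 10 nM enzyme in 50 mM Tris acetate (final). Luminescence was read within 5 min of enzyme-buffer addition and normalized to PTC124 versus DMSO (0%).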

Measured: Potency

O=C(CC1NCCC[C@H]1O)Cn1cnc2cc(Br)c(Cl)cc2c1=O (stereo not given in full)
active: CP191 2820 nM | CP260 2510 nM | CP265 5010 nM | ECU 5010 nM | HB3 2000 nM | N140 3160 nM | P93_24 1410 nM | P94_40 1410 nM | PC26 3790 nM | TAB109 794 nM | TAB165 1000 nM
inactive: [1]

CC[C@H](C)[C@H]1O[C@]2(CC[C@@H]1C)C[C@@H]1C[C@@H](C/C=C(\C)[C@@H](O[C@H]3C[C@H](OC)[C@@H](O[C@H]4C[C@H](OC)[C@@H](O)[C@H](C)O4)[C@H](C)O3)[C@@H](C)/C=C/C=C3\CO[C@@H]4[C@H](O)C(C)=C[C@@H](C(=O)O1)[C@]34O)O2
inactive: [2] | [3]

CCCCC(=O)N(Cc1ccc(-c2ccccc2-c2nn[nH]n2)cc1)C(C(=O)O)C(C)C (stereo not given)
inactive: [4] | [5] | [6] | [7] | [8] | [9]
